Screening data from PubChem BioAssay.
RORgamma inh – ROR gamma (mouse) transcription inhibition; P51450; hit rate 5.4% among 310,000; Potency, µM (series often up to 53.6 µM), hits mostly inhibitors; Drosophila S2 Gal4-RORgamma UAS-luciferase reporter, 20 h; also: nearly all actives have a fitted effect of over 60% in size
Target sequence (P51450 whole entry, looked up, the tested form may be a part): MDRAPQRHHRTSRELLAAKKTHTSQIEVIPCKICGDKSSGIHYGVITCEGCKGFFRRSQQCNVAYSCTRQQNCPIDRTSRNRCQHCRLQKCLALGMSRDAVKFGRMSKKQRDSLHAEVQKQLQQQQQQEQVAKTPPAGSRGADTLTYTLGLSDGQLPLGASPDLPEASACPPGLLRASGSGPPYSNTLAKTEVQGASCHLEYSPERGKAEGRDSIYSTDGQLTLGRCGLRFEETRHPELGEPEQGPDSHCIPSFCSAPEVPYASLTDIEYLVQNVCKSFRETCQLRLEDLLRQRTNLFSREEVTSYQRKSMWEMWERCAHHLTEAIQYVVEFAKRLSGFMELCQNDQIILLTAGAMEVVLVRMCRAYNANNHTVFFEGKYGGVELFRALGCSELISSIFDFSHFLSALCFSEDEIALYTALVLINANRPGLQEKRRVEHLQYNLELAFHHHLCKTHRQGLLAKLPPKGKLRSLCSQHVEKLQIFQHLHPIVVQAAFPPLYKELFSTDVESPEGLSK
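ROR gamma transcriptional activity was tracked as Gal4-UAS luciferase output in stably transfected Drosophila Schneider cells, with compound added 1 hr before 700 uM copper sulfate induction and a 20 hr ambient-temperature incubation.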
IL-1B inflam inh – inflammasome signaling inhibition, IL-1 beta readout; THP-1 LPS/ATP IL-1B secretion, AlphaLISA, 16 h; hits give low values; activity change, % at 57.5 µM; hit rate 4.7% among 360,000; AID 743279; in the data active = activity change below about -50%; inconclusive = mostly about -30% to -49%
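THP-1 cells pretreated 1 hr with compounds (up to 57.5 uM final), then stimulated with LPS (250 ng/mL final) plus ATP (1.25 mM final); secreted IL-1B measured by AlphaLISA after 16 hr, decreased signal indicating inhibition.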
ELG1 repair inh – inhibitors of ELG1-dependent DNA repair in HEK293T cells; HEK293T ELG1-luciferase reporter, luminescence, 16 h; DNA damage induced by 5-fluorouridine; Potency, µM (series often up to 46.1 µM), actives largely listed as inhibitors; hit rate 2.3% among 330,000; AID 504467; also: nearly all actives have a fitted effect of over 55% in size
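Luminescence from the luciferase reporter, measured 30 min after ONE-Glo reagent at room temperature, was the read-out. Beforehand, 2,000 cells per well were exposed for 16 hr at 37 °C to 5-fluorouridine together with compound or vehicle.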
DT40 TDP1 no CPT – qHTS for Inhibitors of human tyrosyl-DNA phosphodiesterase 1 (TDP1): qHTS in cells in absence of CPT. Potency, µM (doses to about 46.2 µM), usual class: inhibitors. DT40 Tdp1-/- hTDP1 cells, no CPT, ATP luminescence, 48 h. AID 686978, 2013. hit rate 15% among 420,000; also: nearly all actives have a fitted effect of over 55% in size
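Growth of hTDP1-complemented DT40 Tdp1-knockout cells is measured by ATP luminescence after at least 48 hr compound exposure at 37 °C, with DMSO substituting for the 20 nM CPT used in the parallel screen.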
VP16 counter – counter-screen for ROR gamma inhibitors: Gal4-VP16 reporter; Drosophila S2 Gal4-VP16 UAS-luciferase, luminescence, 20 h; Potency, µM (highest dose often 53.6 µM), actives largely listed as inhibitors; hit rate 3.5% among 310,000; AID 2546;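 also: Gal4-VP16 expression switched on by copper sulfate through the metallothionein promoter; nearly all actives have a fitted effect of over 50% in size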
DT40 TDP1 CPT – DT40-hTDP1 cell growth loss with CPT. chicken DT40 Tdp1-/-;hTDP1 cells + 20 nM CPT, ATP luminescence, 48 h. hit rate 12% among 420,000. AID 686979. Potency, µM (highest dose often 46.2 µM), most hits filed as inhibitors; also: nearly all actives have a fitted effect of over 55% in size
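Cell growth measured by CellTiter-Glo luminescence after a minimum 48 h, 37 C compound exposure with 20 nM CPT in Tdp1-knockout DT40 cells stably expressing hTDP1, seeded 400/well; qHTS titration format.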
A number is an active result; n = inactive; u = inconclusive; x = no result shown; [ ] = another dose, or the depositor's remark. An excerpt weighted towards active compounds, which were near 21% of everything screened. Unless noted, calls follow the shape of the dose curve; as a rule, active = well fitted curve in the direction sought with a large enough effect; inconclusive = small, poorly fitted or top-dose-only effect, or another doubt; inactive = no such curve, though single readings can be large; an effect the other way counts as inactive or inconclusive.

SMILES | RORgamma inh | IL-1B inflam inh | ELG1 repair inh | DT40 TDP1 no CPT | VP16 counter | DT40 TDP1 CPT
Cc1ccc(S(=O)(=O)N(CC(=O)NCc2ccncc2)C2CCCCC2)cc1 | n | n | n | 9.2µM | n | 12µM
O=C(O)c1ccc(C[n+]2c(-c3ccccc3)csc2Nc2ccccc2)cc1 | 5.6µM | n | n | n | n | n
Cc1cc(C)cc(NC(=O)C2CCN(C(=O)c3cnn(-c4ccccc4)c3-n3cccc3)CC2)c1 | x | x | x | 15µM | x | 18µM
O=c1cc(-c2ccccc2Cl)oc2c([N+](=O)[O-])c(O)cc(O)c12 | u | -74 | 3.7µM | 26µM | u | 23µM
CC(C)(C)NC(=O)c1ccc(NC(=O)c2ccccc2-c2ccccc2C(=O)O)cc1 | u | n | n | n | n | n
C=CCc1c(C)nc2nc(SCC(=O)Nc3cccc(Cl)c3)nn2c1C | x | x | x | n | x | 21µM
Cc1cc(CN2CCN(CCC#N)CC2)c(O)c(C2(C)CCCCC2)c1 | n | n | n | 21µM | n | 16µM
CN1C(=O)C[C@H](C(=O)O)[C@@H]1c1cccnc1 | n | x | x | x | n | x
CCc1nc2ccccc2n1Cc1ccccc1F | 10µM | n | n | u | n[10 µM] | u
CCc1cccc(OCC(=O)N(C)CC(=O)Nc2cccc(F)c2)c1 | x | n | n | n | x | n
CC(=O)Nc1cc2nc(C)n(Cc3ccccc3[N+](=O)[O-])c2nc1C | n | n | n | n | n | n
O=C(Nc1cccc(-c2cccc(Cl)c2)c1)C1CCN(Cc2ccon2)CC1 | u | -61.1 | n | 29.1µM | u | 13µM
COCCNC(=O)CCn1c(=O)c2cc(OC)c(OC)cc2n(CC(=O)Nc2ccc(F)c(Cl)c2)c1=O | x | x | x | n | x | n
Cc1cc(/C=C2/C(=O)N(C)C(=S)N2C)ccc1N1CCCC1 | n | n | u | u | n | u
O=C(NCCOc1ccc2ccccc2c1)c1cncc(Br)c1 | n | n | n | n | n | n
C[C@@]12CC(=O)C3=C(CCCC3=O)N1CCc1ccccc12 | n | x | x | n[9.04 µM] | n | n[9.04 µM]
Cc1cc(O)c(C(c2ccccc2)N2CCC(C)CC2)c(=O)n1Cc1ccco1 (stereo not drawn) | x | x | x | n | x | n
O=C(Nc1ccccc1)C1Cc2c(-c3ccco3)ccnc2O1 (stereo not drawn) | x | n | x | u | x | u
CCOc1ccc2nc(N3CCCC(C(=O)NCc4ccccc4OC)C3)sc2c1 (stereo not drawn) | x | x | x | 23µM | x | u
COc1ccccc1NC(=O)c1c(NC(=O)COc2ccccc2)sc2c1CCCCC2 | x | x | x | n | x | n
c1cc2c3c(cccc3c1)C(N1CCCCCC1)=N2 | 7.94µM | n | n | n | u | n
COc1ccccc1OCCOc1ccc(C(=O)c2ccccc2)cc1 | u | n | n | u | n | 18.4µM
CS(=O)(=O)N(Cc1nc(-c2ccc(F)cc2)no1)c1ccccc1Cl | x | u | u | u | x | 18µM
Cc1[nH]n(-c2ccccc2)c(=O)c1N=Nc1ccccc1O | 2µM | n | u | 0.41µM | 4.5µM | 0.52µM
C=CCNC(=S)N/N=C/c1cn(-c2ccccc2)nc1-c1ccc(OC)cc1 | 0.708µM | n | n | 9.2µM | 1.26µM | n
SMILES | RORgamma inh | IL-1B inflam inh | ELG1 repair inh | DT40 TDP1 no CPT | VP16 counter | DT40 TDP1 CPT
CS(=O)(=O)N(CC(=O)Nc1ccc(Br)cc1F)C1CCCCC1 | n | n | n | 9.2µM | n | u
COC(=O)[C@@H](NC(=O)O[C@@H]1C(=O)c2cc(OC)ccc2O[C@H]1c1cccc(OC)c1)C(C)C | n | x | x | x | n | x
CCCN(Cc1nnc(-c2ccccc2Cl)o1)C(=O)c1cc(S(=O)(=O)N2CCOCC2)ccc1F | x | n | u | u | x | u
Cc1ccccc1S(=O)(=O)Cc1ccc(C(=O)NC2CCCCC2)o1 | n | u | n | u | n | 21µM
Cc1ccc(CNC(=O)CSc2nc3c(sc4ccccc43)c(=O)n2CCCC(=O)NCCO)cc1 | x | x | x | u | x | n
Cc1cc(CNC(=O)c2cccc(OC3CCN(S(=O)(=O)N(C)C)CC3)c2)on1 | u | n | u | n | n | u
CN(C(=O)CSc1nc(C2CC2)n(-c2ccccc2)n1)C1CCS(=O)(=O)C1 (stereo not drawn) | x | n | n | n | x | n
COc1cc(/C=C2\SC(=O)N(Cc3ccc(F)cc3)C2=O)cc([N+](=O)[O-])c1O | n | n | u | u | n | u
CC(C)CC(=O)Nc1c(C(=O)N2CCN(Cc3ccccc3)CC2)oc2ccccc12 | n | n | n | n | n | u
CCOC(=O)C1CC(=O)c2ccccc2C1c1ccccc1 (stereo not drawn) | x | n | x | u | x | n
CC(CCc1ccccc1)NC(=O)C(=O)N1CCOCC1 (stereo not drawn) | n | n | n | n | n | n
O=C(NCCCc1nc2ccccc2n1CCCCOc1ccccc1)C1CCCCC1 | x | x | x | 13µM | x | u
COC(=O)c1ccc2nc(-c3cccc(Cl)c3)c(Cc3ccccc3OC)n2c1 | x | n | x | 23µM | x | 16µM
Cc1nc2ccccc2c(=O)n1NC(=O)c1c(F)cccc1F | n | n | n | n | n | n
CCOc1ccc2nc(N3CCCC(C(=O)Nc4ccc(CC)cc4)C3)sc2c1 (stereo not drawn) | x | x | x | 10µM | x | 16µM
